# Results: PubChem BioAssay (Tox21)
# Active and inactive are the calls of the source. Where a call stands in place of a potency, no number is given. The call rests on the fitted dose curve.
# Molecular target: Gonadotropin-releasing hormone receptor (Homo sapiens) (UniProt P30968)
# Assay: Human gonadotropin-releasing hormone receptor (GnRHR) small molecule agonists, calcium flux assay in GnRHR-HEK293 cells (AID 1920063); further: nearly all actives have a fitted effect of over 35% in size
# Method in brief: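 Fluorescence kinetics (480 nm excitation, 540 nm emission; 3 min, 1 s steps) report calcium mobilisation in human GnRHR-HEK293 cells in agonist mode. Dye incubation: 1 h, 37 C.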
# Potency means the concentration at half of the fitted maximal effect.
# Gonadotropin-releasing hormone receptor (Homo sapiens), sequence (P30968 whole entry, looked up): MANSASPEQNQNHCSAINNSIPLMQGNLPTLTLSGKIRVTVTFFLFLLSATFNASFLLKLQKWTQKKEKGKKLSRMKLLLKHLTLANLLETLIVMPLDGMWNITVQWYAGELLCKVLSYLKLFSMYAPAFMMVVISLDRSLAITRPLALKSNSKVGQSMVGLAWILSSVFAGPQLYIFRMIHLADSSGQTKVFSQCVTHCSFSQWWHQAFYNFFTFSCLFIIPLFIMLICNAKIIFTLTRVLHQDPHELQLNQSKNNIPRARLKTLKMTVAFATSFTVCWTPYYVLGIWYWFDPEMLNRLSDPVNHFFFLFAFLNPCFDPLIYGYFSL
Structure (SMILES),Potency,activity change
Cc1ncc([C@@H](CCCCCCc2ccc3c(n2)NCCC3)CC(=O)O)cn1,inactive,–
Nc1cc(N)cc(C(=O)O)c1,inactive,–
O=CNc1ccccc1,inactive,–
CC(C)(CO)[C@@H](O)C(=O)NCCCO,inactive,–
CN1CCC(=C2c3ccccc3Sc3ccccc32)CC1,inactive,–
COc1cc(/C=C/C(=O)CC(=O)/C=C/c2ccc(O)c(OC)c2)ccc1O,39.2 µM (active),–
CCOc1ccc2nc(N)sc2c1,inactive,–
CCc1ccccc1,inactive,–
Brc1c2ccccc2c(Br)c2ccccc12,–,"-0.0865% [at 5.22 µM, hits give high values] (inactive)"
O=C(O)CC(=O)C(=O)O,inactive,–
O=C(O)CCc1nc(-c2ccccc2)c(-c2ccccc2)o1,inactive,–
Fc1ccc(C(c2ccc(F)cc2)N2CCN(C/C=C/c3ccccc3)CC2)cc1,inactive,–
Nc1c[n+](N2CCOCC2)no1,inactive,–
CCCCOCC(C)OCC(C)O (configuration not stated),inactive,–
Cc1cc(C(C#N)c2ccc(Cl)cc2)c(Cl)cc1NC(=O)c1cc(I)cc(I)c1O (configuration not stated),inactive,–
C=C1CC[C@H]2C[C@@H]1C2(C)C,inactive,–
COc1cc(C(C)C)c2c(c1)S(=O)(=O)N(COc1cc(=O)n3cccc(OCCN4CCCCC4)c3n1)C2=O,–,"-0.424% [at 11.8 µM, hits give high values] (inactive)"
